About 7,900 targets were measured; listed, in parts, are those with a hit and a random draw of the rest. About 0.6% of all pairs of compound and target were hits. A number with no mark means an inactive call.
What was measured:
Assay in all cases: log2 fold change, soluble protein after heating vs DMSO (PISA); higher = thermal stabilisation; K562 cells, 10 uM, 30 min; active = over 0.2 and 3.5 SD of the protein, either way, in both replicates (recomputed)
[1] = compound: C#Cc1cccc(Nc2ncnc3cc(OCCOC)c(OCCOC)cc23)c1 [erlotinib]
In short: (§1)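 Quantification of soluble protein used TMTpro 16plex LC-MS/MS, with channel sums equalised. Samples were the supernatant after 21,000xg for 90 min of pooled aliquots from K562 cells (2×10^6 cells/mL) treated with 10 μM compound for 30 min, heated for 3 min over 48°C-58°C, and extracted in PBS with 0.5% NP-40 at 4°C. Values, from duplicates, describe thermal stability against control samples on a log2 fold-change scale.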

[2] = compound: C/C(=N\NC(=O)C1=CC(=CC=C1)S(=O)(=O)N2CCOCC2)/C3=C(C=CC(=C3)Cl)O
In short: as §1

[3] = compound: C1=CC(=C(C=C1Cl)C2=NC3=NC=CN=C3C(=N2)NC4=CC=NC=C4)F
In short: as §1

[4] = compound: C1=CC(=CC=C1C2=NC3=C(N2)C=C(C=C3)C(=O)N)OC4=CC=C(C=C4)Cl
In short: as §1

[5] = compound: C1=CC2=C(C=CC(=C2)/C=C\3/C(=O)NC(=NCC4=CC=CS4)S3)N=C1
In short: as §1

[6] = compound: C1=CC2=NC=CN=C2C=C1/C=C/3\C(=O)NC(=O)S3
In short: as §1

[7] = compound: C1=CC=C(C=C1)C2=NC(=C(N2)C3=CC=NC=C3)C4=CC(=C(C=C4)Cl)O
In short: as §1

[8] = compound: C1=CC=C2C(=C1)C3=NNC4=CC=CC(=C43)C2=O
In short: as §1

[9] = compound: C1CCN(C1)C(=O)NC2=CC=CC(=C2)NC3=NC=C(C(=N3)NCCC4=CN=CN4)Br
In short: as §1

[10] = compound: C1CN(CCC1(CC2=CC=C(C=C2)Cl)N)C3=NC=NC4=C3C=CN4
In short: as §1

[11] = compound: C1COCCN1CCN2C3=CC=CC=C3N=C2NC(=O)C4=CC(=CC=C4)[N+](=O)[O-] [IRAK-1-4 Inhibitor I]
In short: as §1

[12] = compound: C=CC(=O)N1CCC[C@@H](n2nc(-c3ccc(Oc4ccccc4)cc3)c3c(N)ncnc32)C1 [ibrutinib]
In short: as §1

[13] = compound: CC(=O)c1cnc2ccc(-c3cc(Cl)c(O)c(Cl)c3)nc2c1N[C@H]1CC[C@H](CN(C)C)CC1
In short: as §1

[14] = compound: CC(C)(C)Cn1c(N)nc2ccc(-c3[nH]c(C(C)(C)C)nc3-c3ccc(F)cc3)nc21 [ralimetinib]
In short: as §1

[15] = compound: CC(C)(O)CC(=O)NCCn1ccc2ncnc(Nc3ccc(Oc4cccc(C(F)(F)F)c4)c(Cl)c3)c21
In short: as §1

[16] = compound: CC(C)C1=C2N=C(C=C(N2N=C1)NCC3=CC=CC=C3)NCCCCCCN
In short: as §1

[17] = compound: CC(C)C[C@@H](C=O)NC(=O)[C@H](CC(C)C)NC(=O)[C@H](CC(C)C)NC(=O)OCc1ccccc1
In short: as §1

[18] = compound: CC(C)N(C[C@H]1O[C@@H](n2cnc3c(N)ncnc32)[C@H](O)[C@@H]1O)[C@H]1C[C@@H](CCc2nc3cc(C(C)(C)C)ccc3[nH]2)C1 [pinometostat]
In short: as §1

[19] = compound: CC1=C(C(CC(=O)N1)C2=CC=C(C=C2)C(F)(F)F)C(=O)NC3=C(C=C4C(=C3)C=NN4)F
In short: as §1

[20] = compound: CC1=C(C2=C(C=C1)C(=O)C3=CC=CC=C3N2CCCN)C
In short: as §1

Chain of UniProt O15021 (O15021 whole entry, looked up): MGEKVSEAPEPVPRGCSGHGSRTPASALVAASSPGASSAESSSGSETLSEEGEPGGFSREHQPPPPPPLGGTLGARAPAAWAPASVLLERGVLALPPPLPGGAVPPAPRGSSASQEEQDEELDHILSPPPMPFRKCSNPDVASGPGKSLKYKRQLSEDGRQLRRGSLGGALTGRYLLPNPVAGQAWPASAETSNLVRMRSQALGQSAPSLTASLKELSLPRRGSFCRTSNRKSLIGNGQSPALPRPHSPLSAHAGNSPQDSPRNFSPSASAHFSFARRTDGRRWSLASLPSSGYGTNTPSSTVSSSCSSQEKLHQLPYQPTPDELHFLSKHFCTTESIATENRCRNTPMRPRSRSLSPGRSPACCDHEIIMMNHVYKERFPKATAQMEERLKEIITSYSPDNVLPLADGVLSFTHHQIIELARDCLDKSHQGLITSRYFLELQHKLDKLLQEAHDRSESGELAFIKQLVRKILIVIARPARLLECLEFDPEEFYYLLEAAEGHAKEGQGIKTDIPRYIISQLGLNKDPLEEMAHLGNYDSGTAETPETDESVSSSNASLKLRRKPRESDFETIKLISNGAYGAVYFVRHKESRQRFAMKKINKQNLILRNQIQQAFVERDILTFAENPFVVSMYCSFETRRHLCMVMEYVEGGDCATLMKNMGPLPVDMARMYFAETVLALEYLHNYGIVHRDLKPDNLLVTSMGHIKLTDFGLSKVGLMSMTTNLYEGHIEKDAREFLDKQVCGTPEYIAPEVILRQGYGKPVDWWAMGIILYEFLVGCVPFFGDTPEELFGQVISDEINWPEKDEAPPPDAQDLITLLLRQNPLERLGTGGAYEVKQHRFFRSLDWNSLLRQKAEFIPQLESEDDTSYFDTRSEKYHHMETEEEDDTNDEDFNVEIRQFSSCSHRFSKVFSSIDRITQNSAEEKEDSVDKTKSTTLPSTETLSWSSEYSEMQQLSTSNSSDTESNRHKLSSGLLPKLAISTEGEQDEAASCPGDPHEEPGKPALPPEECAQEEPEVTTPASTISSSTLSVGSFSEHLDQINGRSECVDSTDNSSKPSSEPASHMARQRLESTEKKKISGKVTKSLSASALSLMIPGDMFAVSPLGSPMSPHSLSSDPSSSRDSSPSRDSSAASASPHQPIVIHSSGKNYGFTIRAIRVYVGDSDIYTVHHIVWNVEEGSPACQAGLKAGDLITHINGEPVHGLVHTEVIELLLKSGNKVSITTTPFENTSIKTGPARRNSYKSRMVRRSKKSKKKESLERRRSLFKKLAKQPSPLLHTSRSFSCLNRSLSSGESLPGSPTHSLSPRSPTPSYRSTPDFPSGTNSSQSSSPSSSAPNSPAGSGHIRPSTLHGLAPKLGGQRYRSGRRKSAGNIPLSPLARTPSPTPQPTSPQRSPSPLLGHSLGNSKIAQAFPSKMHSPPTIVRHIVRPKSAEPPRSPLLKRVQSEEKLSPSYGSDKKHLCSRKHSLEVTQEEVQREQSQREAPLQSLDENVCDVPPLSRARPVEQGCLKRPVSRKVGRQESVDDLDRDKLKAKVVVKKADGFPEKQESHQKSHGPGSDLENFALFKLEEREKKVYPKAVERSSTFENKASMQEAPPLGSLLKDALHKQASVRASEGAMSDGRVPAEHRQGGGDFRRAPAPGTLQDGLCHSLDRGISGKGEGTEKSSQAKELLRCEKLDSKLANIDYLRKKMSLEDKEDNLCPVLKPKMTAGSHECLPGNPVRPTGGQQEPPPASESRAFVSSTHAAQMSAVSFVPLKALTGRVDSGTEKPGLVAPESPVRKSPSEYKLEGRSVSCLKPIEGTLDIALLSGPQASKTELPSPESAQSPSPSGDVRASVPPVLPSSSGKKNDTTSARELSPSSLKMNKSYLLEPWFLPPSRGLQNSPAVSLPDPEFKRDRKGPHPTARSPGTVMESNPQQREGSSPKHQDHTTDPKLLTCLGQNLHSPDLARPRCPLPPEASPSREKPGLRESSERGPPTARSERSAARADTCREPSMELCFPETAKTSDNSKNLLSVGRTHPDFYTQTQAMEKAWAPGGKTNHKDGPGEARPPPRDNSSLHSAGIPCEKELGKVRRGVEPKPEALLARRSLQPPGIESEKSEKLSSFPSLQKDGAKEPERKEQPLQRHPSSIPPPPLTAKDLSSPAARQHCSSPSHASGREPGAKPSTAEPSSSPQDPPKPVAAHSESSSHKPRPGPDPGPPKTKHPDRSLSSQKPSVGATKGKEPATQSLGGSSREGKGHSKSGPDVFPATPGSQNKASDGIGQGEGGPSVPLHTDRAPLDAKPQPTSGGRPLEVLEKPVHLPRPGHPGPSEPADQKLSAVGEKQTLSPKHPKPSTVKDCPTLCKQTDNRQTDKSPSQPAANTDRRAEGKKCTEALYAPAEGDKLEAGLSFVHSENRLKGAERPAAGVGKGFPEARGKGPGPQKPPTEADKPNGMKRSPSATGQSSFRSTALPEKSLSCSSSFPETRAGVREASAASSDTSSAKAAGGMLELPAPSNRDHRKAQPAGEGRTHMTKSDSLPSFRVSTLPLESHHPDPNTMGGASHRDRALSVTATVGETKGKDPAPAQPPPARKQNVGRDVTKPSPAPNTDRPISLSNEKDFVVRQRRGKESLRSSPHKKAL
Chain of UniProt P49441 (P49441 whole entry, looked up): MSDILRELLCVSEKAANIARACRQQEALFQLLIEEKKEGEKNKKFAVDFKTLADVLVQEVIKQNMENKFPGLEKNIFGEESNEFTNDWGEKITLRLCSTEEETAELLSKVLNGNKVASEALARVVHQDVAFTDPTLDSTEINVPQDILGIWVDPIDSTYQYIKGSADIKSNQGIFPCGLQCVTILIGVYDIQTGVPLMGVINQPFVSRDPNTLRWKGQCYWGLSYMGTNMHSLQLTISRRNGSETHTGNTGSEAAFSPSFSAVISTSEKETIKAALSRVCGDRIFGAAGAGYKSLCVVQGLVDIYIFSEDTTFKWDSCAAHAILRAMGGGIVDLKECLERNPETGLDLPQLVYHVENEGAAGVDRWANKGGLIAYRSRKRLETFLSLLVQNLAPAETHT
Chain of UniProt Q99661 (Q99661 whole entry, looked up): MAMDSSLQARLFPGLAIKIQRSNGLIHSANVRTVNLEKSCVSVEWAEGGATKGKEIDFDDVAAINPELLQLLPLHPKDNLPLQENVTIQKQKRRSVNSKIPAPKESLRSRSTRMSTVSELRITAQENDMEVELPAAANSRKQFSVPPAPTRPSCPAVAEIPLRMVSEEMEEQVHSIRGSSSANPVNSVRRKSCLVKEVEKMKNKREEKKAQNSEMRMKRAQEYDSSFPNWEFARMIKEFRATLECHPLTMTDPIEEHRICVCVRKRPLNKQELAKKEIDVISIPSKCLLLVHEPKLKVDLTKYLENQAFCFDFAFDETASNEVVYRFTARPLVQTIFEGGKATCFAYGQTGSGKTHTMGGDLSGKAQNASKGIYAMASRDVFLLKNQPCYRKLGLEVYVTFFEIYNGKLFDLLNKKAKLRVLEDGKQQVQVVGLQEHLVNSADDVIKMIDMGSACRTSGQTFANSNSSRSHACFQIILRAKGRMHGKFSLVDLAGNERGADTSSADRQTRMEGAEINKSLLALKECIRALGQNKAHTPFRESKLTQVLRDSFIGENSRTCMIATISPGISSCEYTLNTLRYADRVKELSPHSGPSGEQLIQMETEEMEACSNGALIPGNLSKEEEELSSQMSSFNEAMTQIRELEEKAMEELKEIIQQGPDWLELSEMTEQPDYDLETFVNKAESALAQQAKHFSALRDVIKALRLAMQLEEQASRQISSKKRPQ
Chain of UniProt Q6P9B6 (Q6P9B6 whole entry, looked up): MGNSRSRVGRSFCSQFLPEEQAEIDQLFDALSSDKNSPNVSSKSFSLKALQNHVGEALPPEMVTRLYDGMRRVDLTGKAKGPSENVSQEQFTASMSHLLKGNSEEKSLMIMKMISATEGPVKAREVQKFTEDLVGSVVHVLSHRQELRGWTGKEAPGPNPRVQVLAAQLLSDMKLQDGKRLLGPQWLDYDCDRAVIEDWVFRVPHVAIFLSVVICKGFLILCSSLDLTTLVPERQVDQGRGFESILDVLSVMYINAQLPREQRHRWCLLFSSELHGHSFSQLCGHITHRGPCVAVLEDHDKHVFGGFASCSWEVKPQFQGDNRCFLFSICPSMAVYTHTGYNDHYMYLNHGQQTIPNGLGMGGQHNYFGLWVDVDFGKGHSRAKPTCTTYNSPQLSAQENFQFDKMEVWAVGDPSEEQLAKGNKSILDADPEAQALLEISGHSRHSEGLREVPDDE
Chain of UniProt Q07820 (Q07820 whole entry, looked up): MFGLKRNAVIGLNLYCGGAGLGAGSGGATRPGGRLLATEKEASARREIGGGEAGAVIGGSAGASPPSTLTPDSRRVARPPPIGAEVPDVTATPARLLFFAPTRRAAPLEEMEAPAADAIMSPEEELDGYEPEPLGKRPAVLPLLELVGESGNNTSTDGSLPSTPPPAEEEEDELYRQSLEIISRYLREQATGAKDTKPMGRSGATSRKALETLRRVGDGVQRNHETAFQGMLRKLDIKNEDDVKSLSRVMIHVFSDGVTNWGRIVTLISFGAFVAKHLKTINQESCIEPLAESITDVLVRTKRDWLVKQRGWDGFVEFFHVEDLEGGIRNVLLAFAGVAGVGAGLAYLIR

Target | log2 fold change [1] | log2 fold change [2] | log2 fold change [3] | log2 fold change [4] | log2 fold change [5] | log2 fold change [6] | log2 fold change [7] | log2 fold change [8] | log2 fold change [9] | log2 fold change [10] | log2 fold change [11] | log2 fold change [12] | log2 fold change [13] | log2 fold change [14] | log2 fold change [15] | log2 fold change [16] | log2 fold change [17] | log2 fold change [18] | log2 fold change [19] | log2 fold change [20]
MAST4 (UniProt O15021) | -0.016 | 0.101 | 0.082 | 0.054 | 0.032 | 0.048 | -0.086 | -0.02 | -0.007 | -0.094 | -0.025 | -0.138 | -0.089 | -0.479 (active) | -0.091 | -0.085 | 0.002 | -0.057 | -0.027 | 0.268
LSS (UniProt P48449) | 0.293 | 0.073 | -0.029 | 0.051 | 0.128 | 0.069 | -0.005 | 0.081 | 0.005 | 0.089 | -0.119 | -0.087 | -0.084 | 0.147 | 0.099 | 0.199 | 0.077 | -0.116 | -0.022 | -0.195
MCL1 (UniProt Q07820) | -0.225 | 0 | -0.037 | -0.01 | -0.057 | 0.027 | -0.121 | -0.161 | -0.039 | 0 | 0.052 | 0.095 | -0.036 | 0.175 | -0.054 | -0.234 | 0.295 | -0.186 | 0.091 | -0.117
MED22 (UniProt Q15528) | -0.11 | 0.035 | -0.013 | -0.036 | 0.061 | -0.002 | 0.022 | -0.071 | -0.156 | 0.259 | 0.013 | 0.076 | -0.058 | 0.064 | 0.039 | -0.016 | 0.076 | 0.012 | -0.007 | 0.096
MAP2K2 (UniProt P36507) | 0.021 | -0.005 | 0.05 | -0.001 | 0.054 | -0.005 | -0.058 | -0.029 | -0.003 | 0.016 | 0.045 | 0.012 | -0.496 (active) | 0.105 | -0.065 | -0.02 | 0.056 | 0.003 | 0.011 | -0.001
KIF2C (UniProt Q99661) | 0.036 | 0.09 | 0.036 | 0.021 | 0.01 | -0.004 | 0.043 | 0.019 | -0.031 | -0.103 | -0.111 | -0.033 | -0.058 | 0.028 | -0.069 | -0.065 | 0.035 | 0.031 | -0.008 | 0.028
LTV1 (UniProt Q96GA3) | -0.079 | -0.073 | -0.275 | 0.041 | -0.037 | 0.013 | -0.055 | 0.046 | 0.143 | -0.284 | -0.101 | -0.009 | 0.224 | 0.134 | 0.001 | -0.233 | 0.104 | 0.249 | -0.005 | -0.726 (active)
INPP1 (UniProt P49441) | 0.014 | 0.006 | 0.073 | 0.059 | 0.042 | -0.01 | 0.005 | 0.044 | 0.01 | -0.101 | -0.001 | 0.023 | -0.003 | -0.108 | -0.039 | 0.016 | -0.007 | -0.054 | -0.072 | -0.03
MICU1 isoform 3 (UniProt Q9BPX6) | -0.02 | -0.026 | -0.022 | 0.002 | -0.009 | 0.007 | -0.054 | 0.008 | 0.013 | -0.015 | 0 | -0.009 | -0.025 | 0.007 | -0.016 | -0.285 (active) | 0.08 | 0.076 | 0.067 | 0.09
LAMP2 (UniProt P13473) | 0.035 | 0 | 0.088 | 0.031 | 0.002 | 0.101 | -0.013 | -0.01 | -0.013 | 0.039 | 0.063 | 0.042 | -0.083 | -0.12 | -0.007 | -0.033 | 0.004 | -0.077 | -0.139 | 0.066
KPNA6 (UniProt O60684) | 0.077 | 0.108 | -0.068 | -0.075 | 0.013 | 0.059 | 0.015 | -0.119 | 0.017 | -0.07 | -0.046 | -0.032 | -0.04 | 0.077 | -0.047 | -0.239 | 0.087 | 0.087 | 0.04 | -0.15
IRF3 (UniProt Q14653) | 0.042 | 0.056 | 0.019 | -0.022 | 0.046 | -0.022 | -0.036 | 0 | -0.055 | -0.008 | 0.002 | 0.13 | -0.019 | -0.037 | 0 | -0.065 | -0.015 | -0.002 | 0.04 | 0.02
METTL18 (UniProt O95568) | -0.042 | -0.037 | -0.08 | 0.027 | 0.038 | 0.046 | -0.039 | -0.06 | 0.028 | 0.078 | 0.01 | 0.019 | 0.013 | -0.036 | 0.016 | -0.009 | -0.003 | 0.023 | 0.065 | 0.072
MAD2L1 (UniProt Q13257) | -0.01 | 0.056 | 0.029 | -0.052 | 0.033 | 0.056 | -0.009 | 0.007 | 0.01 | -0.032 | 0 | -0.095 | 0.008 | -0.004 | -0.057 | -0.112 | -0.018 | 0.031 | -0.004 | -0.033
MEAK7 (UniProt Q6P9B6) | 0.015 | -0.005 | 0.023 | 0.054 | 0.069 | 0.014 | -0.062 | 0.092 | -0.042 | -0.017 | 0.015 | -0.041 | -0.093 | 0.078 | -0.018 | -0.2 | 0.079 | 0.037 | -0.004 | 0.033
MAP4 (UniProt P27816) | 0.003 | -0.041 | 0.006 | -0.009 | -0.039 | 0.011 | -0.007 | -0.02 | -0.025 | 0.015 | 0.003 | 0 | 0.012 | 0.025 | 0.012 | 0.076 | 0.019 | 0.001 | 0.006 | 0.08
